The text below walks through data of PubChem BioAssay (NCI).

The panel holds about 83,000 compounds, 20% with a hit somewhere; the sample as a whole holds those more often.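 Plates (96-well) were seeded with cells, treated with compound at one concentration, and incubated for 48 hours before percent growth was determined.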 Values without a mark were called inactive. Active and inactive are the calls of the source. How the source made its calls: active means growth percent below 10; inactive means the rest.

Among the test systems are SK-MEL-2 melanoma; EKVX NSCLC; SN12C renal; UO-31 renal; TK-10 renal; ACHN renal; A498 renal; CCRF-CEM leukemia; MOLT-4 leukemia; SR leukemia.
Holding throughout (experiment): NCI-60 one-dose screen, 48 h (100 = growth as untreated, 0 = no growth, -100 = all killed)
Common to all, as to conditions: 10 µM unless noted

Take `CC(=O)OC[C@]12CC[C@@H](c3cn(Cc4ccc(Cn5cc([C@@H]6CC[C@]7(COC(C)=O)CC[C@]8(C)[C@H](CC[C@@H]9[C@@]%10(C)CC[C@H](OC(C)=O)C(C)(C)[C@@H]%10CC[C@]98C)[C@@H]67)nn5)cc4)nn3)[C@@H]1[C@H]1CC[C@@H]3[C@@]4(C)CC[C@H](OC(C)=O)C(C)(C)[C@@H]4CC[C@@]3(C)[C@]1(C)CC2`: the growth was 97% in the assay with SK-MEL-2 melanoma; 104% in the assay with EKVX NSCLC; 106% in the assay with SN12C renal; 90.7% with UO-31 renal; 95.1% with TK-10 renal; 97.1% in the assay with ACHN renal. Also, the growth in the assay with A498 renal is 105%; in the assay on CCRF-CEM leukemia, 102%; with MOLT-4 leukemia, 97.1%; in the assay with SR leukemia, 98%.
`O=C(NCc1ccccc1)c1ccc2c(c1)NC(=O)[C@@H]1CCCN21`: the growth in the assay on SK-MEL-2 melanoma is 99%; in the assay with EKVX NSCLC, 101%; with SN12C renal, 105%; in the assay with UO-31 renal, 90.9%; with TK-10 renal it was 93.8%; in the assay on ACHN renal, 98.7%. Moreover, the growth with A498 renal was 70.3%; in the assay with CCRF-CEM leukemia, 116%; with MOLT-4 leukemia, 113%; in the assay on SR leukemia, 106%.
`COc1ccc([C@H]2[C@@H](F)C(=O)N2c2cc(OC)c(OC)c(OC)c2)cc1F`: the growth in the assay on SK-MEL-2 melanoma was 58.8%; in the assay with EKVX NSCLC it was 72.2%; in the assay on SN12C renal, 33.3%; in the assay on UO-31 renal it was 43.2%; with TK-10 renal, 64.4%; in the assay with ACHN renal, 32.7%. Also, the growth in the assay on A498 renal was -5.5% (active); in the assay with CCRF-CEM leukemia, 13.2%; with MOLT-4 leukemia it was 19.7%; in the assay on SR leukemia it was 13.3%.
For the molecule `C[C@H]1[C@H](C)CC[C@]2(C(=O)OCCOCCOCC[P+](c3ccccc3)(c3ccccc3)c3ccccc3)CC[C@]3(C)C(=CC[C@@H]4[C@@]5(C)CC[C@H](OC(=O)C(Cl)Cl)C(C)(C)[C@@H]5CC[C@]43C)[C@H]12`, the growth with SK-MEL-2 melanoma was -21.5% (active); in the assay on EKVX NSCLC it was -3.78% (active); with SN12C renal, -6.85% (active); in the assay on UO-31 renal, 3.95% (active); in the assay with TK-10 renal, 12.7%; in the assay with ACHN renal, -1.41% (active). In addition, the growth was 6.28% (active) with A498 renal, 7.44% (active) with CCRF-CEM leukemia, -6.91% (active) in the assay on MOLT-4 leukemia and -33.5% (active) in the assay with SR leukemia.
Take `CCCCc1ccc(N=Nc2ccc(OCC[N+](C)(C)C)cc2)cc1`: the growth was 93.6% with SK-MEL-2 melanoma; 85.1% in the assay on EKVX NSCLC; 31% in the assay on SN12C renal; 88.1% in the assay with UO-31 renal; 31.3% in the assay on TK-10 renal; 67% in the assay on ACHN renal. In addition, the growth in the assay with A498 renal was 67.5%; in the assay with CCRF-CEM leukemia it was 62.4%; in the assay on MOLT-4 leukemia, 57.2%; in the assay on SR leukemia, 76%.
Take `C[C@H](Oc1cc(-c2cnn(C3CCNCC3)c2)cnc1N)c1c(Cl)ccc(F)c1Cl`: the growth with SK-MEL-2 melanoma was 71.1%; in the assay with EKVX NSCLC, 79.6%; with SN12C renal it was 54.2%; in the assay with UO-31 renal, 61.7%; in the assay on TK-10 renal, 88.7%; in the assay with ACHN renal, 75.6%. The growth with A498 renal was 68%; in the assay on CCRF-CEM leukemia it was 34.6%; in the assay on MOLT-4 leukemia, 14%; in the assay on SR leukemia it was -22.1% (active).
In the case of `CCCCc1nc(Cl)c(C2CC(c3ccc(Cl)cc3)=NN2c2cc(Cl)cc(Cl)c2)[nH]1` (stereo not given), the growth in the assay with SK-MEL-2 melanoma is 96%; in the assay on EKVX NSCLC, 57.8%; in the assay on SN12C renal it was 45.4%; in the assay with UO-31 renal it was 52.7%; in the assay with TK-10 renal, 94.2%; with ACHN renal, 14.2%. Further, the growth with A498 renal is 84%; with CCRF-CEM leukemia it was 51.6%; in the assay with MOLT-4 leukemia it was 24.6%; in the assay on SR leukemia it was 61.8%.
With `Cc1cccc(C)c1NCc1nnc(-c2ccco2)o1`, the growth in the assay with SK-MEL-2 melanoma is 100%; in the assay with EKVX NSCLC, 81.5%; in the assay on SN12C renal, 94.8%; in the assay with UO-31 renal, 65.1%; with TK-10 renal, 123%; in the assay on ACHN renal, 101%. Further, the growth with A498 renal is 96.5%; in the assay on CCRF-CEM leukemia it was 91.4%; with MOLT-4 leukemia, 88.8%; in the assay on SR leukemia, 85.7%.
As to `Nc1ccc(C2=NN(C(=O)c3cc(-c4ccc(Cl)cc4)nc4ccccc34)C(c3ccc(Cl)cc3)C2)cc1` (stereo not given), the growth in the assay on SK-MEL-2 melanoma is 34.7%; in the assay on EKVX NSCLC, 42.8%; in the assay on SN12C renal it was 56.5%; with UO-31 renal it was 47.6%; in the assay with TK-10 renal, 55.3%; in the assay on ACHN renal, 54.4%. Besides, the growth in the assay with A498 renal was 31.1%; in the assay on CCRF-CEM leukemia, 17.8%; in the assay on MOLT-4 leukemia, 42.6%; in the assay with SR leukemia it was 25.7%.
For `O=C(Nc1nc(-c2ccccc2Cl)cs1)c1cc(-c2ccc(Br)cc2)nc2ccccc12`, the growth in the assay on SK-MEL-2 melanoma was 26.6%; in the assay with EKVX NSCLC, 35.6%; with SN12C renal it was 69.9%; with UO-31 renal, 42%; in the assay on TK-10 renal it was 49.4%; with ACHN renal it was 49.7%. The growth in the assay with A498 renal was 22.6%; in the assay on CCRF-CEM leukemia it was 44.9%; in the assay on MOLT-4 leukemia, 37.2%; in the assay on SR leukemia it was 53%.
As for `CC(=O)OCC1SC(OC(C)=O)C(NC(=O)/C=C/CCl)C(OC(C)=O)C1OC(C)=O` (stereo not given), the growth in the assay with SK-MEL-2 melanoma is 79.9%; with EKVX NSCLC, 102%; in the assay with SN12C renal it was 89.4%; with UO-31 renal it was 102%; in the assay with TK-10 renal, 93.8%; in the assay with ACHN renal, 92.1%. The growth with A498 renal was 96.3%; with CCRF-CEM leukemia, 83.7%; in the assay with MOLT-4 leukemia, 88.1%; in the assay with SR leukemia it was 86.2%.
Turning to `CCOC(=O)C(=Cc1c(-c2ccccc2)[nH]c2ccccc12)C(=O)OCC`, the growth in the assay with SK-MEL-2 melanoma was -3.76% (active); in the assay with EKVX NSCLC it was 71.1%; with SN12C renal it was 65.6%; with UO-31 renal, 33.5%; in the assay on TK-10 renal, 92.2%; in the assay with ACHN renal it was 54%. Besides, the growth in the assay with A498 renal is 74.1%; in the assay on CCRF-CEM leukemia, 4.23% (active); in the assay on MOLT-4 leukemia it was 1.38% (active); with SR leukemia it was 10%.
Consider `CN1CCN(CC#CCOC(=O)CNC(=O)[C@]23CCC(C)(C)C[C@H]2C2=CC[C@@H]4[C@@]5(C)CC[C@H](O)C(C)(C)[C@@H]5CC[C@@]4(C)[C@]2(C)CC3)CC1`, for which the growth in the assay with SK-MEL-2 melanoma was 95.4%; in the assay with EKVX NSCLC it was 89.1%; with SN12C renal, 82.2%; in the assay on UO-31 renal, 63%; in the assay with TK-10 renal, 109%; in the assay on ACHN renal, 92.5%. Also, the growth was 69.4% with A498 renal, 85.6% in the assay on CCRF-CEM leukemia, 70.7% in the assay with MOLT-4 leukemia and 7.96% (active) in the assay on SR leukemia.
For the molecule `Sc1cccc2cccnc12`, the growth with SK-MEL-2 melanoma was 21.5%; in the assay on EKVX NSCLC it was 29.2%; with SN12C renal, 39.3%; in the assay on UO-31 renal it was 25.6%; with TK-10 renal, 48.3%; in the assay with ACHN renal, 30.1%. Moreover, the growth is 65.9% with A498 renal, 14.4% in the assay with CCRF-CEM leukemia, 22.2% in the assay on MOLT-4 leukemia and 6.61% (active) in the assay with SR leukemia.
Regarding `Cc1cccc(C)c1NCc1nnc(-c2ccc(O)cc2)o1`, the growth in the assay on SK-MEL-2 melanoma is 104%; in the assay with EKVX NSCLC, 90.6%; with SN12C renal it was 102%; in the assay on UO-31 renal, 85.5%; with TK-10 renal it was 104%; in the assay with ACHN renal, 98.6%. Besides, the growth with A498 renal was 107%; in the assay with CCRF-CEM leukemia, 94.8%; in the assay on MOLT-4 leukemia it was 108%; with SR leukemia it was 119%.
As for `CC(C)(C)c1ccc(O)c(Cc2cc(C(C)(C)C)ccc2O)c1`, the growth in the assay with SK-MEL-2 melanoma was 80%; in the assay with EKVX NSCLC it was 78.5%; in the assay with SN12C renal, 87.5%; with UO-31 renal, 85.7%; in the assay on TK-10 renal, 94.2%; in the assay with ACHN renal, 106%. Besides, the growth was 87.3% in the assay on A498 renal, 0.931% (active) in the assay with CCRF-CEM leukemia, 64.6% with MOLT-4 leukemia and 24.5% with SR leukemia.
In the case of `Cc1cc(C)c(NC(=O)c2sc3nc4c(cc3c2N)CCCCCC4)c(C)c1`, the growth in the assay with SK-MEL-2 melanoma is 34.6%; in the assay on EKVX NSCLC, 67.8%; in the assay with SN12C renal it was 68.3%; in the assay on UO-31 renal, 67.3%; with TK-10 renal, 74.2%; in the assay on ACHN renal, 72.4%. Besides, the growth is 19.9% in the assay with A498 renal, 32.8% in the assay on CCRF-CEM leukemia, 36.3% with MOLT-4 leukemia and 23.3% with SR leukemia.
Consider `COc1ccc(-c2nnc(N3CCN(C(=O)CN4CCN(c5ccc(OC)cc5)CC4)CC3)nc2-c2ccc(OC)cc2)cc1`, for which the growth in the assay on SK-MEL-2 melanoma is -63.6% (active); with EKVX NSCLC, 41.5%; in the assay on SN12C renal, -72.7% (active); in the assay on UO-31 renal it was -64.4% (active); in the assay with TK-10 renal it was 28.6%; with ACHN renal, 54.6%. Further, the growth in the assay on A498 renal is 98.1%; in the assay on CCRF-CEM leukemia, -50.7% (active); with MOLT-4 leukemia it was -54.2% (active); in the assay on SR leukemia it was -54.2% (active).
For the molecule `Cc1nn(-c2ccc(-c3ccc(OC(F)(F)F)cc3)cc2)c2nc(-c3ccccc3)nc(N)c12`, the growth was 101% in the assay with SK-MEL-2 melanoma; 97.7% in the assay on EKVX NSCLC; 92.5% in the assay on SN12C renal; 82.4% in the assay on UO-31 renal; 89.7% in the assay on TK-10 renal; 100% in the assay with ACHN renal. The growth with A498 renal was 90.2%; in the assay on CCRF-CEM leukemia, 88.9%; in the assay with MOLT-4 leukemia, 82.4%; with SR leukemia, 55.6%.
As for `C#C[C@@]1(O)[C@@H](CO)O[C@@H](n2cc(F)c3c(N)ncnc32)[C@@H]1O`, the growth was -1.11% (active) with SK-MEL-2 melanoma; 1.34% (active) with EKVX NSCLC; 2.43% (active) with SN12C renal; -15.5% (active) in the assay on UO-31 renal; 3.69% (active) in the assay with TK-10 renal; -10.6% (active) in the assay with ACHN renal. Besides, the growth in the assay with A498 renal is -76% (active); in the assay on CCRF-CEM leukemia it was 13.3%; with MOLT-4 leukemia, 4.47% (active); with SR leukemia, 12.9%.
Regarding `COc1ccccc1N1CCN(CCCOc2ccc(C(=O)/C=C3/C(=O)Nc4ccccc43)cc2)CC1`, the growth was 72.2% with SK-MEL-2 melanoma; 53.5% in the assay with EKVX NSCLC; 69.7% in the assay on SN12C renal; 44.5% with UO-31 renal; 87.1% with TK-10 renal; 74.2% with ACHN renal. The growth in the assay on A498 renal was 88.6%; in the assay on CCRF-CEM leukemia, 15.6%; in the assay on MOLT-4 leukemia, 18.6%; in the assay with SR leukemia, 19.8%.
